Measurements published in PubChem BioAssay AID1259349 (Broad Institute, 2017).
The campaign covered roughly 17,000 compounds. About 1,100 (6.5%) were called active. The sample as a whole holds a higher share of actives than the screen did. Unmarked numbers belong to inactive results.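 The calls were made as follows: active = z-score of -3 or lower, meaning strong loss of probe binding signal; inactive = the rest.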

molecular target: Insulin-degrading enzyme (Homo sapiens) (UniProt P14735); test: displacers of FL-6b probe from IDE – biochemical, fluorescence anisotropy, probe displacement, primary screen (AID 1259349); settings: purified IDE, FL-6b probe fluorescence polarization; at 20 µM; stronger effect = lower value;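 also: His-tagged human IDE residues 42-1019 made in E. coli with 30 nM FL-6b probe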
Sequence (P14735 42-1019 limits assumed): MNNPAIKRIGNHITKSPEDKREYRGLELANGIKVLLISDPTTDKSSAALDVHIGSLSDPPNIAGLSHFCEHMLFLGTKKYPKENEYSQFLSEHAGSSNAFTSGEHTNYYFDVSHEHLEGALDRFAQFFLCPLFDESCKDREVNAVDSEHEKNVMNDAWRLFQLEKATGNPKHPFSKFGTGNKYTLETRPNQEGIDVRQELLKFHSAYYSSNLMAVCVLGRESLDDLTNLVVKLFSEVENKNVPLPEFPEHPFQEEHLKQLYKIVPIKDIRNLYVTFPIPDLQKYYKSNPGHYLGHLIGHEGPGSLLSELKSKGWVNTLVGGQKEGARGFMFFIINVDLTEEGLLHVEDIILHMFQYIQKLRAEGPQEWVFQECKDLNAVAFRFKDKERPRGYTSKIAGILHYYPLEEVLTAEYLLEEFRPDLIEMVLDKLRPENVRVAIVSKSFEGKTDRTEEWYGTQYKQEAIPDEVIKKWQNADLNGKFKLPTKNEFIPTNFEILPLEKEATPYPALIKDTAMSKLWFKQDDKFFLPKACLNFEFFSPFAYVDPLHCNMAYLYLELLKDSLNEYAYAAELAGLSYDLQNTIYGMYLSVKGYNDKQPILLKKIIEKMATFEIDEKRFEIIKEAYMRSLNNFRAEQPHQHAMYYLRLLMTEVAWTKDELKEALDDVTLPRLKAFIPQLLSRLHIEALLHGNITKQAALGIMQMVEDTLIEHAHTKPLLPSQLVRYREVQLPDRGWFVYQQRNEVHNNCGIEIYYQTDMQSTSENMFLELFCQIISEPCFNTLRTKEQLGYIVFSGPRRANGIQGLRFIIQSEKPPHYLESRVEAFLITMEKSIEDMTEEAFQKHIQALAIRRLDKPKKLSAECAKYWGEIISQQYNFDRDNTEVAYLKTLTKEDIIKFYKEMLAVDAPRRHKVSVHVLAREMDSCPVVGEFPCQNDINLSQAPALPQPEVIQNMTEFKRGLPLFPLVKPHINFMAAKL

| SMILES | z-score |
| --- | --- |
| O=C(Cc1ccccc1)N1CCCCN2[C@H](CO)[C@H](c3ccc(C#Cc4ccccc4)cc3)[C@H]2C1 | -1.93 |
| O=C(Cc1ccccn1)N1CCCCN2[C@@H](CO)[C@@H](c3ccc(C#Cc4ccccc4)cc3)[C@@H]2C1 | -6.91 (active) |
| O=C(Cc1ccccn1)N1CCCCN2[C@H](C1)[C@H](c1ccc(-c3ccccc3F)cc1)[C@@H]2CO | -1.94 |
| O=C(Cc1ccncc1)N1CCCCN2[C@@H](CO)[C@H](c3ccc(C#CC4(O)CCCC4)cc3)[C@@H]2C1 | 1.31 |
| COC(=O)[C@@H]1[C@@H](CO)[C@@H]2Cn3c(ccc(-c4cccc(C(=O)N(C)C)c4)c3=O)[C@H]1N2C(=O)NC(C)C | -0.64 |
